# Screening results from PubChem BioAssay.
# IP6K1 inhibitor = inhibitors of human IP6K1; actives 0.81% (n = 140,000); activity change, % (series mostly up to about 58 µM); IP6K1 kinase, ADP-Glo luminescence, 2 h; active compounds read low; Q92551; in the data active = activity change below about -25%
#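 ADP-Glo luminescence measures ADP made by human IP6K1 during a 2 h RT reaction with ATP/IP6 (mix at 1.3 mM/130 uM); top library doses 57.5 and 19.1 uM final.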
# GPT2 inh = blocks human glutamate pyruvate transaminase 2; Potency, µM (series often up to 57.7 µM), inactives show at the top dose activity change, negative = inhibition, usual class: inhibitors; Q8TD30; Recombinant GPT2, coupled pyruvate oxidase/HRP Amplex Red fluorescence; actives 0.25% (n = 100,000); AID 1671188; note: potency is the fitted concentration of half-maximal effect; nearly all actives have a fitted effect of over 60% in size
# Target sequence (Q8TD30 whole entry, looked up): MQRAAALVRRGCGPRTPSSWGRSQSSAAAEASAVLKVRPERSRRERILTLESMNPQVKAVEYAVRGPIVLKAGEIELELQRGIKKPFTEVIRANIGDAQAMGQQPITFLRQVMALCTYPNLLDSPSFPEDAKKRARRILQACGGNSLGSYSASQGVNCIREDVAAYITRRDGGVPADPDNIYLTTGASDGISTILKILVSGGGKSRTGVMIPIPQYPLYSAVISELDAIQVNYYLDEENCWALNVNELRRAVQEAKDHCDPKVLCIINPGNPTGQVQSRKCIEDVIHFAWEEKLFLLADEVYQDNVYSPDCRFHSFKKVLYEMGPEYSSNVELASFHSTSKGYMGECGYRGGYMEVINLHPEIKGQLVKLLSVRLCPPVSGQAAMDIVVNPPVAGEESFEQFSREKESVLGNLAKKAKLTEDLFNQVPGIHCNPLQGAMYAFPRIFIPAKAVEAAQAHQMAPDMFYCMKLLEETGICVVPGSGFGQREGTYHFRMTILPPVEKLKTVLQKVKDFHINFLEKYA
#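 Recombinant GPT2 (10ng/uL) with 250uM a-KG and 2mM L-alanine, 30 min at room temperature, in HEPES pH 7.5 buffer. Pyruvate detected by pyruvate oxidase/HRP/Amplex Red fluorescence after 30 min in the dark; AOA (50uM) as positive control.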
# IP6K1 inh cnf = confirmation of human IP6K1 inhibitors; shares compounds with IP6K1 inhibitor; recombinant IP6K1 kinase, ADP-Glo luminescence, 2 h; Potency, µM (highest dose often 49 µM), for inactives: at the top dose activity change, negative = inhibition, usual class: inhibitors; actives 13% (n = 1,200); AID 1645852; note: potency is the fitted concentration of half-maximal effect; nearly all actives have a fitted effect of over 65% in size
# * = called active by the depositor; i = inactive; u = inconclusive; x = no result given; [ ] = remark or other dose. A selection: hits, their analogues and other compounds. The true share with any hit is near 0.82%. Unless noted, calls come from the whole dose curve; as a rule, active = well fitted curve in the direction sought with a large enough effect; inconclusive = small, poorly fitted or top-dose-only effect, or another doubt; inactive = no such curve, though single readings can be large; an effect the other way counts as inactive or inconclusive. % is set by controls: 0 for no effect and ±100 for the full control effect.
SMILES,IP6K1 inhibitor,GPT2 inh,IP6K1 inh cnf
CC(=O)N1CCCN(c2ccnc3ccnn23)CC1,-7,0%[88.5 µM],x
O=C(Nc1ccc2nn(-c3ccc(F)cc3)nc2c1)c1cccc2c(Cl)cccc12,-28*,x,34%
O=C(NCc1ccc(F)cc1)c1cnc2c(c1)N([S+](=O)([O-])c1cccnc1)CCC2,5,i,x
O=C(Nc1ccc2c(c1)CCN(Cc1ncn[nH]1)C2)c1ccccc1-c1ccc(C(F)(F)F)cc1,-5,i,x
CCn1cc(S(=O)(=O)N[C@@H]2CCOC[C@H]2O)c(C)n1,-6,u,x
Cc1ccc(-c2csc3ncnc(Nc4ccc(C(=O)O)cc4)c23)cc1,-25*,x,-25%
CCOC(=O)c1ccc(NC(=O)c2ccc(=O)n(Cc3cccc(C)c3)c2)cc1,-7,x,x
CC1CN(C(=O)CCC(=O)NCc2ccc(F)cc2)c2cc(Cl)ccc2O1 (configuration not stated),-25*,x,-7%
COc1ccccc1CNC(=O)c1cc2cccc3c2n1CC(C)S3 (configuration not stated),-33*,x,-17%
Cc1ccc(NC(=O)N2Cc3[nH]cnc3C[C@H]2c2nc(-c3ccc(C)cc3)no2)cc1,0,2%[88.5 µM],x
C=CCNC(=O)C[C@@H]1CCN(C(=O)Nc2cccc(C(F)(F)F)c2)C[C@@H]1CC,-6,i,x
COc1cccc(-c2nc(-c3c(C)noc3C)cc3c2cc(C)n3CCN(C)C)c1,-12,-6%[88.5 µM],x
COc1ccc(CNC(=O)CSc2ncc3c(n2)-c2cc(Cl)ccc2N(Cc2ccccc2)S3(=O)=O)cc1OC,-8,x,x
CCC1(C)Cc2c(sc3nc(SC)n(-c4ccc(C)cc4)c(=O)c23)CO1 (configuration not stated),-50*,x,22%
COc1ccccc1OC1(C(=O)O)CCN(Cc2nccn2C)CC1,-14,i,x
CC(C)Nc1cc(-c2c[nH]c(C(=O)N[C@H](CO)c3cccc(Cl)c3)c2)c(Cl)cn1,-19,0%,x
COc1ncccc1-c1cnc2[nH]cc(CC(N)=O)c2c1,-29*,4%[88.5 µM],u
CN1CCC(N2CCC[C@@H](O)[C@H](NC(=O)c3ccc(OCC(N)=O)cc3)C2)CC1,0,1%[88.5 µM],x
O=C(NCc1cccc(C(F)(F)F)c1)c1ccc2nnc(Cc3ccco3)n2c1,-30*,2%,u
CC1=C[C@@H](CN(C)Cc2cccnc2)[C@H](C(C)C)C[C@H]1Cc1nnc(-c2ccc([N+](=O)[O-])cc2)o1,16,i,x
COc1cc2c(cc1-c1nccn1-c1ccc(NC(C)=O)cc1)OCCO2,-2,i,x
CC(C)C(=O)NC1CCN(c2ccnc3ccnn23)CC1,6,5%[88.5 µM],x
COc1ccc(N2CCN(C(=O)C3CCN(S(=O)(=O)c4cnc[nH]4)CC3)CC2)cc1,-29*,x,13%
O=C(Nc1ccc(I)cc1)c1cc(-c2ccc[nH]2)n[nH]1,-10,i,u
COc1ccc(Nc2cnc3ccc(-c4ccccc4)nn23)cc1,8,i,x
SMILES,IP6K1 inhibitor,GPT2 inh,IP6K1 inh cnf
Cc1ccc(CNC(=O)c2nc(SCc3ccc(C)cc3)ncc2Cl)cc1,-7,x,x
Cc1cccc(OC(=O)c2snnc2C)c1C,-18,x,x
Cc1cc(C)n2nc(C(=O)N3CCC(Cc4cccc(C(N)=O)c4)C3)nc2n1 (configuration not stated),12,2%,x
CN1CCCCCC(O)c2cc(C(=O)NCCc3ccccn3)ccc21 (configuration not stated),1,-40%,x
c1cn(-c2ccc(-c3nc(C4CCOC4)no3)cc2)cn1 (configuration not stated),-28*,i[11.5 µM],-14%
CCc1nn(CC(=O)N2CCN(c3cccc(Cl)c3)CC2)c(=O)c2cc3sccc3n12,-15,x,x
NC(=O)[C@@H]1CCCN1CC[C@H]1CN(S(=O)(=O)c2ccccc2)CC[C@H]1CC(=O)O,7,0%[88.5 µM],x
COc1ccc(N2CCN(C(=O)C3CCN(S(=O)(=O)c4cccs4)CC3)CC2)cc1,5,x,x
Cc1cc(NC(=O)c2ccc(F)cc2)ccc1-c1cc2ccccc2oc1=O,10,x,x
Cc1cc(C)cc(Nc2ncnc3c2nc2n3CCCC2)c1,-32*,x,-19%
O=C(c1ccc(-c2ncc3cnc(-c4cccc(F)c4)cn23)cc1)N1CC(O)C1,-29*,i,-14%
CCCCOc1ccccc1C(=O)Nc1onc2c1CCCC2,-8,x,x
COc1ccc(OC2CN([S+](=O)([O-])c3cccs3)C2)cc1,-14,-1%,x
CCOC(=O)c1cnc2cc(Cl)c(OC)cc2c1Nc1ccc(Br)cc1C,1,x,x
N#Cc1ccc(-c2cnc3[nH]cc(NC(=O)c4cccnc4)c3c2)cc1,-28*,-6%,u
CN(C)C[C@@H]1CN(c2ccncn2)C[C@H]1NC(=O)COc1ccc(Cl)cc1,2,u,x
O=C(NCc1cccc(Cl)c1)C1CCN(c2ccnc3ccnn23)CC1,7,i,x
O=C(Nc1noc2ccccc12)c1c(F)cccc1F,-31*,x,u
COc1ccc(-c2nc(C)nc3c2CN(C(=O)c2cccc(Cl)c2)CC3)cc1,-5,i,x
Cc1cccc(-c2nc3c4ccccc4nc(NCc4ccccc4Cl)n3n2)c1,-27*,x,-26%
CNC(=O)c1cccc(-c2cnc3[nH]cc(CC(=O)Nc4cccc(F)c4)c3c2)c1,-8,4%[88.5 µM],x
Cc1ccc(F)cc1NC(=O)c1cc(-c2ccc[nH]2)n[nH]1,10,i,u
COc1cccc(NC(=O)CSc2ncc(S(=O)(=O)c3ccc(C)c(C)c3)c(=O)[nH]2)c1,-29*,x,u
CC(C)(C)c1ccccc1NC(=O)c1cnn2c(C(F)F)cc(-c3ccccc3)nc12,0,x,x
O=C(NCCc1csc(-c2cccnc2)n1)C1NCCc2[nH]cnc21 (configuration not stated),-5,-29%,x
SMILES,IP6K1 inhibitor,GPT2 inh,IP6K1 inh cnf
CCOC(=O)c1ccc(NC(=O)CC2C(=O)N(c3ccc(F)cc3)C(=O)N2Cc2ccc3c(c2)OCO3)cc1 (configuration not stated),1,x,x
O=C1CCN(Cc2ccncc2)CCCC(C(=O)NCc2cccnc2)CCN1 (configuration not stated),1,i,x
Cc1nc(-c2cccnc2)sc1C(=O)Nc1ccccc1-c1cn2c(CN3CCOCC3)csc2n1,7,i,x
CCOC(=O)[C@@H]1CN(C(=O)COc2ccccc2)[C@H]2c3ccc(OC)cc3O[C@@H]12,5,x,x
Cc1cc(C)cc(NS(=O)(=O)c2ccc3[nH]cc(C(=O)NCc4ccccc4Cl)c(=O)c3c2)c1,-18,x,x
Cc1ccnc2nc(NC(=O)c3ccccc3Cl)nn12,-25*,x,-2%
Cc1nc2n(c1C(=O)NCCc1ccccc1)CCC(Nc1ccc(F)cc1)C2 (configuration not stated),2,i,x
CC(C)(C)c1ccc(CSC2=Nc3ccccc3C3=NC(CC(=O)NCc4cccs4)C(=O)N23)cc1 (configuration not stated),-26*,x,42%
Cc1noc(C)c1-c1cnc2[nH]cc(CC(N)=O)c2c1,-23,-27%[88.5 µM],x
CCOc1ccc(CNC(=O)C(C)n2ncn3cccc3c2=O)cc1 (configuration not stated),-27*,x,-11%
